# Several values for one entry are separate records, joined by “and”; a condition that tells them apart may be missing. Identical values can stand only once. More than one record can exist for a structure, and the calls need not agree. Activity calls are given as the source filed them. How the source made its calls: active means hit-call score of the fitted dose curve at least 0.9, where 1 is the maximum; inactive means score below 0.9.
# Experiments:
# [1] = ATG_CRE_CIS: Attagene CIS-FACTORIAL HepG2 Assay for human cAMP Responsive Element (CRE) binding protein 3 (AID 2282926); details: HepG2 CRE cis-reporter, Attagene multiplexed mRNA; actives raise or lower the signal
# Method in brief: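 Liver-derived HepG2, transfected with a CRE-containing reporter panel, exposed 24 h; transcript levels sized and quantified by capillary electrophoresis of labelled amplicons; signal changes either way referenced to vehicle.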
# [2] = BSK_3C_uPAR: BioMAP Diversity Plus: 3C Assay for Urokinase-type plasminogen activator receptor (uPAR) Biomarker Activity (AID 2282998); details: BioMAP 3C HUVEC, uPAR biomarker ELISA; actives raise or lower the signal
# Method in brief: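 In this endothelial cell-based assay, human umbilical vein primary cells were treated with chemicals and harvested at 24 h. uPAR was quantified using ELISA, with gains or losses fitted relative to DMSO controls.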
# [3] = read-out: Tissue Factor, F3 (gene 2152); assay: BSK_CASM3C_TissueFactor: BioMAP Diversity Plus: CASM3C Assay for Tissue Factor Biomarker Activity (AID 2283052); details: primary human coronary artery smooth muscle cells; actives raise or lower the signal;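 further: cell surface tissue factor protein level read by ELISA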
# [4] = read-out: Interferon-gamma inducible Protein 10 (IP10), CXCL10 (gene 3627); assay: BSK_hDFCGF_IP10: BioMAP Diversity Plus: hDFCGF Assay for Interferon-gamma inducible Protein 10 (IP10) Biomarker Activity (AID 2283053); details: primary human foreskin fibroblasts; actives raise or lower the signal
# Method in brief: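 ELISA quantification of IP-10 after a 24 h chemical exposure of human dermal foreskin fibroblast primary cultures. Both increases and decreases versus DMSO fitted.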
# [5] = read-out: Urokinase-type plasminogen activator receptor (uPAR), PLAUR (gene 5329); assay: BSK_CASM3C_uPAR: BioMAP Diversity Plus: CASM3C Assay for Urokinase-type plasminogen activator receptor (uPAR) Biomarker Activity (AID 2283054); details: primary human coronary artery smooth muscle cells; actives raise or lower the signal;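 further: cell-surface uPAR protein level quantified by ELISA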
# [6] = read-out: Collagen III, COL3A1 (gene 1281); assay: BSK_hDFCGF_CollagenIII: BioMAP Diversity Plus: hDFCGF Assay for Collagen III Biomarker Activity (AID 2283056); details: primary human foreskin fibroblasts; actives raise or lower the signal
# Method in brief: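 Response relative to DMSO, fitted in both directions, reflects ELISA-measured collagen III in human primary skin fibroblasts 24 h after compound addition.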
# [7] = read-out: Epidermal growth factor receptor (EGFR), EGFR (gene 1956); assay: BSK_hDFCGF_EGFR: BioMAP Diversity Plus: hDFCGF Assay for Epidermal growth factor receptor (EGFR) Biomarker Activity (AID 2283057); details: primary human foreskin fibroblasts; actives raise or lower the signal
# Method in brief: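 EGFR levels by ELISA in human dermal fibroblast cultures, 24 h post-treatment, fitted bidirectionally versus DMSO. Parallel wells stained with sulforhodamine B to detect overt cytotoxicity.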
# [8] = read-out: Macrophage colony-stimulating factor (MCSF), CSF1 (gene 1435); assay: BSK_hDFCGF_MCSF: BioMAP Diversity Plus: hDFCGF Assay for Macrophage colony-stimulating factor (MCSF) Biomarker Activity (AID 2283060); details: AC50: primary human foreskin fibroblasts, actives raise or lower the signal unless noted; outcome: primary human foreskin fibroblasts, actives raise or lower the signal unless noted
# Method in brief: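 fibroblasts (human foreskin, primary), 24 h post-dose; M-CSF by ELISA; bidirectional fit, DMSO = baseline.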
# [9] = read-out: Monokine induced gamma interferon (MIG), CXCL9 (gene 4283); assay: BSK_hDFCGF_MIG: BioMAP Diversity Plus: hDFCGF Assay for Monokine induced gamma interferon (MIG) Biomarker Activity (AID 2283063); details: primary human foreskin fibroblasts; actives raise or lower the signal
# Method in brief: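 Endpoint derived by bidirectional fitting relative to DMSO; MIG quantified via ELISA in primary human foreskin fibroblasts harvested 24 h after dosing.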
# [10] = read-out: Vascular cell adhesion molecule 1 (VCAM1), VCAM1 (gene 7412); assay: BSK_hDFCGF_VCAM1: BioMAP Diversity Plus: hDFCGF Assay for Vascular cell adhesion molecule 1 (VCAM1) Biomarker Activity (AID 2283065); details: primary human foreskin fibroblasts; actives raise or lower the signal;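 on AC50: VCAM-1 protein level quantified by ELISA after 24 h chemical exposure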
# Method in brief: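 Measured after 24 h chemical treatment of primary human skin fibroblasts, VCAM-1 was detected by ELISA and concentration-response analysed in both directions versus DMSO vehicle.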
# [11] = read-out: Intercellular Adhesion Molecule 1 (ICAM1), ICAM1 (gene 3383); assay: BSK_KF3CT_ICAM1: BioMAP Diversity Plus: KF3CT Assay for Intercellular Adhesion Molecule 1 (ICAM1) Biomarker Activity (AID 2283067); details: primary human keratinocytes with fibroblasts; actives raise or lower the signal
# Method in brief: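 Bidirectional curve fitting against a DMSO baseline was applied to ICAM-1 ELISA signal from primary human skin co-cultures harvested 24 h after treatment, with SRB staining of parallel wells for overt cytotoxicity.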
# CD40, CD40 (gene 958) = assay: BSK_LPS_CD40: BioMAP Diversity Plus: LPS Assay for CD40 Biomarker Activity (AID 2283076); details: primary human HUVEC with PBMC; actives raise or lower the signal
# Method in brief: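 Using a multiplexed primary human co-culture (umbilical vein endothelium plus PBMC), CD40 was read by ELISA 24 h after dosing, with cytotoxicity tracked by sulforhodamine B staining of parallel cultures and activity fitted bidirectionally versus DMSO.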
# [12] = read-out: E-selectin (Homo sapiens) (UniProt P16581); assay: BSK_LPS_Eselectin: BioMAP Diversity Plus: LPS Assay for Eselectin Biomarker Activity (AID 2283077); details: primary human HUVEC with PBMC; actives raise or lower the signal
# Method in brief: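 Dose chemical onto LPS-driven HUVEC/PBMC co-culture; after 24 h, run ELISA for E-selectin; fit up- and down-going responses relative to DMSO control.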
# [13] = read-out: Monocyte Chemoattractant Protein-1 (MCP1), CCL2 (gene 6347); assay: BSK_LPS_MCP1: BioMAP Diversity Plus: LPS Assay for Monocyte Chemoattractant Protein-1 (MCP1) Biomarker Activity (AID 2283081); details: primary human HUVEC with PBMC; actives raise or lower the signal;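 on AC50: co-culture stimulated with LPS; secreted MCP-1 protein quantified by ELISA in culture supernatant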
# Method in brief: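 Values derive from bidirectional fitting against DMSO of ELISA-measured MCP-1 in a human primary endothelial and mononuclear cell co-culture, 24 h after chemical addition under LPS activation.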
# [14] = BSK_LPS_PGE2: BioMAP Diversity Plus: LPS Assay for Prostaglandin E2 (PGE2) Biomarker Activity (AID 2283082); details: primary human HUVEC with PBMC; actives raise or lower the signal
# Method in brief: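 PGE2 release measured by ELISA in an LPS-activated co-culture of human umbilical vein endothelial cells and peripheral blood mononuclear cells, read at 24 h post-dosing. DMSO served as baseline for bidirectional curve fitting.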
# [15] = read-out: Macrophage colony-stimulating factor (MCSF), CSF1 (gene 1435); assay: BSK_LPS_MCSF: BioMAP Diversity Plus: LPS Assay for Macrophage colony-stimulating factor (MCSF) Biomarker Activity (AID 2283083); details: primary human HUVEC with PBMC; actives raise or lower the signal
# Method in brief: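 Bidirectional fit versus DMSO of ELISA-measured M-CSF in co-cultured human umbilical vein endothelial cells and PBMC, sampled 24 h after dosing.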
# CD69, CD69 (gene 969) = assay: BSK_SAg_CD69: BioMAP Diversity Plus: SAg Assay for CD69 Biomarker Activity (AID 2283089); details: primary human HUVEC with PBMC; actives raise or lower the signal;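 on AC50: cell surface CD69 protein quantified by ELISA with fluorescence detection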
# Method in brief: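 ELISA, fluorescence read-out: CD69 on human umbilical vein endothelial cell + PBMC co-culture, 24 h post-dosing. Gain or loss of signal fitted bidirectionally against DMSO baseline.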
# [16] = read-out: E-selectin (Homo sapiens) (UniProt P16581); assay: BSK_SAg_Eselectin: BioMAP Diversity Plus: SAg Assay for Eselectin Biomarker Activity (AID 2283091); details: primary human HUVEC with PBMC; actives raise or lower the signal
# Method in brief: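 Endpoint values derive from bidirectional fitting relative to DMSO, using ELISA-measured E-selectin in a human vascular co-culture (umbilical vein endothelium plus PBMC) sampled 24 h after dosing.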
# [17] = read-out: Interleukin-8 (IL8), CXCL8 (gene 3576); assay: BSK_SAg_IL8: BioMAP Diversity Plus: SAg Assay for Interleukin-8 (IL8) Biomarker Activity (AID 2283094); details: primary human HUVEC with PBMC; actives raise or lower the signal
# Method in brief: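 ELISA readout of IL-8 from a superantigen-activated endothelial/PBMC primary human co-culture, taken 24 h post-dosing and fitted in both directions against DMSO; parallel SRB total-protein staining flags overt cytotoxicity.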
# [18] = CCTE_Harrill_HTTr_Apoptosis_MCF7: CCTE's 6-hour Apoptosis Assessment for the High-Throughput Transcriptomics (HTTr) Platform, in MCF-7 cells cultured in DMEM + 10% fetal bovine serum, Harrill Lab (AID 2284011)
# Method in brief: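 Apoptosis in MCF-7 cells grown in DMEM with 10% fetal bovine serum was scored after a six hour exposure by high content imaging of caspase-3/7 activation (CellEvent Caspase 3/7 Green), with DMSO serving as negative control and baseline.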
# E-selectin (Homo sapiens), sequence (P16581 whole entry, looked up): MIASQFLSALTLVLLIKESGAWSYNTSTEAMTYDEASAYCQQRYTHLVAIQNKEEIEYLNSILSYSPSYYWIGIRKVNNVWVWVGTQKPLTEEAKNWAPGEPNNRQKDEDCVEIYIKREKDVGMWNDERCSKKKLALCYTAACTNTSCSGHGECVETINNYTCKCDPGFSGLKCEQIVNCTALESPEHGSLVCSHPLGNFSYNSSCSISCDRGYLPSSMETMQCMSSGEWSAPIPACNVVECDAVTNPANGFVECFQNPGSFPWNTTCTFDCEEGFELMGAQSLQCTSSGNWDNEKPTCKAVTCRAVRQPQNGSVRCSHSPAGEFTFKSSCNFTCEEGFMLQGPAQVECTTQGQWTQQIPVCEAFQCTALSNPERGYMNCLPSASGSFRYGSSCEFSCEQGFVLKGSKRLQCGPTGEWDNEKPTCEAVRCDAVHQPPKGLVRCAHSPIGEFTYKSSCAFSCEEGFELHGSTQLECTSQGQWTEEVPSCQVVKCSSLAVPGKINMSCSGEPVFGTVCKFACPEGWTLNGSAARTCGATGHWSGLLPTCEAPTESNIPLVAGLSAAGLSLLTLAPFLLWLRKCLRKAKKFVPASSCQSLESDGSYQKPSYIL
structure (smiles),measurement,setting,value
O=C(C(=O)c1ccccc1)c1ccccc1,outcome,[1],inactive
same,outcome,[2],inactive
same,outcome,[3],inactive
same,outcome,[4],inactive
same,outcome,[5],inactive
same,outcome,[6],inactive
same,outcome,[7],inactive
same,outcome,[8],inactive
same,outcome,[9],inactive
same,outcome,[10],inactive
same,outcome,[11],inactive
same,outcome,"CD40, CD40 (gene 958)",inactive
same,outcome,[12],inactive
same,outcome,[13],inactive
same,outcome,[14],inactive
same,outcome,[15],inactive
same,outcome,"CD69, CD69 (gene 969)",inactive
same,outcome,[16],inactive
same,outcome,[17],inactive
Oc1ccc(Cl)cc1C1CCCC1,AC50,[1],33.4 µM (active)
same,outcome,[18],inactive
CC(C)CC(=O)CC(C)C,outcome,[18],inactive
O=C(O)c1ccccc1C(=O)O,outcome,[1],inactive
CCC(C)NC(N)=O (stereo not drawn),outcome,[1],inactive
CCOc1ccc2c(c1)C(C)CC(C)(C)N2 (stereo not drawn),outcome,[1],inactive
N#CCN(CC#N)CCN(CC#N)CC#N,outcome,[1],inactive
COc1c2occc2cc2ccc(=O)oc12,outcome,[1],inactive
same,outcome,[18],inactive
CO[Si](CCCNCCN)(OC)OC,outcome,[1],inactive
CC/C=C\CCO,outcome,[1],inactive
same,outcome,[18],inactive
COC(=O)/C=C\C(=O)OC,outcome,[2],inactive
same,outcome,[3],inactive
same,outcome,[4],inactive
same,outcome,[5],inactive
same,outcome,[6],inactive
same,outcome,[7],inactive
same,outcome,[8],inactive
same,outcome,[9],inactive
same,outcome,[10],inactive
same,outcome,[11],inactive
same,outcome,"CD40, CD40 (gene 958)",inactive
same,outcome,[12],inactive
same,outcome,[13],inactive
same,outcome,[14],inactive
same,outcome,[15],inactive
same,outcome,"CD69, CD69 (gene 969)",inactive
same,AC50,[16],9.12 µM (active)
same,outcome,[17],inactive
CN(C)Cc1cc(C(C)(C)C)c(O)c(C(C)(C)C)c1,outcome,[2],inactive
same,outcome,[3],inactive
same,AC50,[4],12.8 µM (active)
same,outcome,[4],inactive
same,outcome,[5],inactive
same,AC50,[6],26.9 µM (active) and 20 µM (active)
same,outcome,[7],inactive
same,AC50,[8],18.3 µM [setting not given] (active)
same,outcome,[8],inactive [setting not given]
same,AC50,[9],20 µM (active)
same,outcome,[9],inactive
same,AC50,[10],12.1 µM (active) and 20 µM (active)
same,outcome,[11],inactive
same,outcome,"CD40, CD40 (gene 958)",inactive
same,outcome,[12],inactive
same,outcome,[13],inactive
same,outcome,[14],inactive
same,outcome,[15],inactive
same,AC50,"CD69, CD69 (gene 969)",20 µM (active) and 15.4 µM (active)
same,AC50,[16],20 µM (active)
same,outcome,[16],inactive
same,AC50,[17],20 µM (active)
same,outcome,[17],inactive
CC(C)(Oc1ccc(Cl)cc1)C(=O)O,outcome,[18],inactive
O=C(c1ccccc1)c1ccccc1O,outcome,[1],inactive
Brc1ccc(Oc2ccc(Br)cc2)cc1,outcome,[1],inactive
same,outcome,[18],inactive
c1cc[c]([Bi]([c]2ccccc2)[c]2ccccc2)cc1,outcome,[1],inactive
CCOC(=O)CC(=O)OCC,outcome,[1],inactive
CCCC(=O)OC,outcome,[1],inactive
O=C(CC(C(=O)OC1CCCCC1)S(=O)(=O)O)OC1CCCCC1 (stereo not drawn),outcome,[1],inactive
Sc1nc2ccccc2s1,outcome,[2],inactive
same,AC50,[3],0.016 µM (active)
same,outcome,[4],inactive
same,outcome,[5],inactive
same,outcome,[6],inactive
same,outcome,[7],inactive
same,outcome,[8],inactive
same,outcome,[9],inactive
same,outcome,[10],inactive
same,outcome,[11],inactive
same,outcome,"CD40, CD40 (gene 958)",inactive
same,outcome,[12],inactive
same,AC50,[13],0.504 µM (active)
same,outcome,[14],inactive
same,outcome,[15],inactive
same,outcome,"CD69, CD69 (gene 969)",inactive
same,outcome,[16],inactive
same,outcome,[17],inactive

# Source: PubChem BioAssay (EPA / NIEHS)
